High-throughput results as filed in PubChem BioAssay.
The entries come from a sample that favours hits as a whole.
IL1B secr inh: qHTS for Inhibitors of Inflammasome Signaling: IL-1-beta AlphaLISA Primary Screen | THP-1 LPS/ATP IL-1B secretion, AlphaLISA, 16 h; hits give low values | activity change, % at 57.5 µM | 360,000 compounds, 4.7% hits | AID 743279, 2014; in the data active = activity change below about -50%; inconclusive = mostly about -30% to -49%
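THP-1 cells pretreated 1 hr with compounds (up to 57.5 uM final), then stimulated with LPS (250 ng/mL final) plus ATP (1.25 mM final); secreted IL-1B measured by AlphaLISA after 16 hr, decreased signal indicating inhibition.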
HT1080 IDH1KD tx: qHTS for induction of synthetic lethality in tumor cells producing 2HG: qHTS for the HT-1080-IDH1KD cell line | HT-1080 IDH1 knockdown viability, ATP luminescence, 48 h | 360,000 compounds, 2% hits | Potency, µM (series often up to 46.1 µM), for the others: at the top dose activity, negative = toxicity, actives largely listed as cytotoxic;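 also: potency is read from the fitted curve at half-maximal effect; 0% = DMSO wells and -100% = cell-free medium wells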
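Using the IDH1-knockdown HT-1080 line run in the same batch and compound series as the NT line, viability after 48 h at 37 °C was determined by CellTiter-Glo luminescence and expressed as % activity.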
TDP1 cell CPT: qHTS for Inhibitors of human tyrosyl-DNA phosphodiesterase 1 (TDP1): qHTS in cells in presence of CPT | chicken DT40 Tdp1-/-;hTDP1 cells + 20 nM CPT, ATP luminescence, 48 h | Potency, µM (top dose mostly 46.2 µM), for the others: at the highest dose activity change, negative = growth inhibition, actives largely listed as inhibitors | 420,000 compounds, 12% hits; also: potency is read from the fitted curve at half-maximal effect; nearly all actives have a fitted effect of over 55% in size
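Chicken DT40 Tdp1-/- cells stably complemented with human TDP1 were seeded at 400 cells/well in medium containing 20 nM camptothecin, exposed to pin-transferred compounds, and grown at 37 °C for at least 48 hr. Viability was read as ATP luminescence.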
12-LOX inh: Primary qHTS assay for inhibitors of human arachidonate 12S-lipoxygenase (ALOX12): Round 2; AID 1671190, 2021; 580,000 compounds, 1.1% hits; purified 12hLO, xylenol orange hydroperoxide absorbance; Potency, µM (highest dose often 108 µM), inactives show top-dose activity change, negative = inhibition, hits mostly inhibitors; Polyunsaturated fatty acid lipoxygenase ALOX12 (Homo sapiens), P18054; also: potency is read from the fitted curve at half-maximal effect
Target sequence (P18054 whole entry, looked up): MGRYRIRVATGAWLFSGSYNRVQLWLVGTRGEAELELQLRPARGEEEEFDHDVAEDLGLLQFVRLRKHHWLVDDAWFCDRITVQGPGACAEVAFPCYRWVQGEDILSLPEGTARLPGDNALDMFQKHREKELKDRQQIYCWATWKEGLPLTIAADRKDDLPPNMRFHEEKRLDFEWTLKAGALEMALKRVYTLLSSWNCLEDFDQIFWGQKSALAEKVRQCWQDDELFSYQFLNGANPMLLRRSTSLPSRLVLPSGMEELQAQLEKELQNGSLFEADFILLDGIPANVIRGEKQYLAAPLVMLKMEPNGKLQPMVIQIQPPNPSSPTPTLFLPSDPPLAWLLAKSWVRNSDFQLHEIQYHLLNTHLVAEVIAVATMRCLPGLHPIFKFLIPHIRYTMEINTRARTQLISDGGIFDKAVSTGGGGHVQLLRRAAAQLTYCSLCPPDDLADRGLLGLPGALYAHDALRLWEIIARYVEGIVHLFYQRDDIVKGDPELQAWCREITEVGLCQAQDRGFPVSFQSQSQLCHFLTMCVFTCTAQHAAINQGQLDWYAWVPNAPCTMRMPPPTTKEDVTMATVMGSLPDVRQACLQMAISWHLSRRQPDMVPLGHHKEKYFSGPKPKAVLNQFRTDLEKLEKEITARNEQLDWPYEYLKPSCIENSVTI
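Purified human 12hLO at 150 nM in 25 mM Hepes, 0.01% Triton X-100, pH 7.0, preincubated 15 min at room temperature with compound. Reaction started with 40 uM arachidonic acid, 30 min at room temperature. Hydroperoxide measured by Fe-xylenol orange, 573/405 nm absorbance ratio.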
DT40 TDP1 no CPT: qHTS for Inhibitors of human tyrosyl-DNA phosphodiesterase 1 (TDP1): qHTS in cells in absence of CPT; 420,000 compounds, 15% hits; DT40 Tdp1-/- hTDP1 cells, no CPT, ATP luminescence, 48 h; AID 686978, 2013; Potency, µM (titrated, usually from 46.2 µM), without a hit: at the highest dose activity change, negative = growth inhibition, actives largely listed as inhibitors; also: potency is read from the fitted curve at half-maximal effect; nearly all actives have a fitted effect of over 55% in size
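Chicken DT40 Tdp1-/- cells stably complemented with human TDP1 were seeded at 400 cells/well with DMSO in place of 20 nM camptothecin. After compound pinning, cells grew at least 48 hr at 37 °C; viability read by CellTiter-Glo luminescence.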
HT1080-NT tox: qHTS for induction of synthetic lethality in tumor cells producing 2HG: qHTS for the HT-1080-NT fibrosarcoma cell line; HT-1080-NT fibrosarcoma viability, CellTiter-Glo ATP luminescence, 48 h; Potency, µM (series often up to 46.1 µM), for inactives: top-dose activity, negative = less viability, most hits filed as cytotoxic; 360,000 compounds, 1.6% hits; AID 686970, 2013;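 also: NT is the 2HG producing partner of a matched IDH1 knockdown line; potency is read from the fitted curve at half-maximal effect; 0% = DMSO-treated cells and -100% = media-only wells without cells; nearly all actives have a fitted effect of over 55% in size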
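Viability by CellTiter-Glo luminescence after 48 h compound exposure at 37C of HT-1080-NT cells (750/well, RPMI, 5% FBS). % activity scaled between DMSO wells and medium-only wells, then curve-fitted and categorized by curve class.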
* hit, by the source's call; ? = inconclusive; . = no result given; [ ] = remark or other dose. Unless noted, calls follow the shape of the dose curve; as a rule, active = well fitted curve in the direction sought with a large enough effect; inconclusive = small, poorly fitted or top-dose-only effect, or another doubt; inactive = no such curve, though single readings can be large; an effect the other way counts as inactive or inconclusive. Unless noted, % is scaled to controls: 0 for no effect and ±100 for the full control effect.

SMILES | IL1B secr inh | HT1080 IDH1KD tx | TDP1 cell CPT | 12-LOX inh | DT40 TDP1 no CPT | HT1080-NT tox
CC(C)N[C@H]1C[C@@H](Cc2cc(COc3ccccc3)on2)C1(C)C | . | . | . | 42%[176 µM] | . | .
CCN(CC)c1ccc(/C=N/NC(=O)C(O)c2ccccc2)cc1 (configuration not stated) | -16 | -13% | -6% | 37% | -13% | -28%
Cc1ccc2nc(NC(=O)c3nc(SCc4ccccc4C)ncc3Cl)sc2c1 | . | . | -29% | -5% | 16µM* | .
Cc1ccc(CN2C(=O)[C@@H]3C[C@@H](O)CN3C3(CN(Cc4cccc(OC(F)(F)F)c4)C3)C2=O)o1 | . | . | . | 1% | . | .
CN(CC(=O)Nc1ccc(Cl)c(C(F)(F)F)c1)S(=O)(=O)c1cnc[nH]1 | 12 | 5% | 15µM* | -10% | 15µM* | 6%
COc1cc(Cl)c(C)cc1NS(=O)(=O)c1cc(-c2n[nH]c(=O)c3c2CCCC3)ccc1C | . | . | . | -25% | . | .
Cc1noc(C)c1COC(=O)c1cnc(Cl)c(Cl)c1 | -54* | ? | 22% | 0% | 16% | ?
COc1ccccc1-c1cnn2c(NCCc3ccccc3)cc(C)nc12 | ? | -6% | 4% | -8% | ? | -5%
CC(C)C[C@H]1CNC(=S)N1C[C@H]1CCCN1C[C@H](Cc1ccc(O)cc1)N1C[C@H](CC(C)C)N(CC2CCCCCC2)C1=S | ? | ? | 16µM* | -11% | 21µM* | ?
COc1cccc(NC(=S)/C(=C(\[O-])c2ccc(C)c([N+](=O)[O-])c2)[n+]2ccccc2)c1 | -15 | -6% | -23% | 0% | -25% | -6%
O=C(/C=C/c1ccco1)Nc1ccccc1N1CCCC1 | -7 | -8% | ? | -14% | ? | -10%
C[C@@H](NC(=O)c1ccc2c(c1)OCO2)c1onc(-c2cccnc2)c1C(=O)O | . | . | . | -1%[176 µM] | . | .
S=C(N/N=C/c1ccc(Br)cc1)N1CCCCC1 | -8 | -26% | 1.2µM* | -25% | ? | -16%
O=C(CN1CCC(C(=O)c2ccc(F)cc2)CC1)Nc1ccc(F)cc1 | -13 | -20% | ? | 0% | ? | -19%
CCOC(=O)[C@@H]1[C@H]2COc3cc(OC)ccc3[C@@H]2N2C(=O)N(c3ccc(C(F)(F)F)cc3)C(=O)[C@@]12C | -2 | -3% | ? | 0% | 13µM* | -1%
O=c1[nH]c(=O)n([C@@H]2O[C@H](CO)[C@@H](O)[C@H]2O)cc1F | . | . | 0.11µM* | . | 0.06µM* | .
CCOC(=O)c1c(NC(=O)c2ccco2)n(C2CCCCC2)c2nc3ccccc3nc12 | -21 | 16µM* | 7.3µM* | ? | 8.2µM* | ?
Cc1nc2nc(SCC(=O)NCCc3ccc(Cl)cc3)nn2c(C)c1Cc1ccccc1Cl | . | . | ? | -9% | ? | .
CCC1=C(C(=O)OC)C(c2ccc(C)cc2C)N2C(CC(=O)NCC3CCCO3)=CSC2=N1 (configuration not stated) | . | . | . | -9% | . | .
CC1CCCCC12NC(=O)N(CC(=O)Nc1cccc(S(=O)(=O)N3CCCCC3)c1)C2=O (configuration not stated) | 6 | -2% | -21% | 94% | -23% | -1%
COCCC(=O)NCC12CCC=C1N(CC1CC1)C(=O)CC2 (configuration not stated) | . | . | . | 31% | . | .
COc1cc(OC)c(S(=O)(=O)Nc2ccccc2N2CCCCC2)cc1NC(C)=O | 6 | 0% | -2% | 0% | -3% | -2%
CCN(CC)c1ccc(C(=O)N/N=C(\C)c2ccc(OC)c(OC)c2)cc1 | 6 | ? | -4% | 7% | 26µM* | -13%
COc1cccc(/C=C2\SC(=S)N(CCCC(=O)N3CCCCC3CCO)C2=O)c1 (configuration not stated) | -70* | -3% | ? | 0% | 16µM* | -8%
Cn1cc(C(=O)CCl)c2ccccc21 | -100* | ? | 2.3µM* | -19% | 4.6µM* | ?
SMILES | IL1B secr inh | HT1080 IDH1KD tx | TDP1 cell CPT | 12-LOX inh | DT40 TDP1 no CPT | HT1080-NT tox
Cc1cccc2c1-c1sc(C(=O)Nc3ccccc3C(N)=O)cc1CO2 | . | . | -28% | ? | ? | .
CCN(CC)C(=O)C1CCCN(c2ncnc3c2cnn3-c2ccc(Cl)cc2)C1 (configuration not stated) | -54* | -2% | ? | -2% | 18µM* | -7%
COc1ccccc1CNC(=O)Cn1c(=O)oc2cc(S(=O)(=O)N3CCCC3)ccc21 | 1 | -2% | 13µM* | -3% | 29µM* | 3%
CCOc1ccc(C(=O)c2cn(CC(=O)Nc3ccc(Cl)cc3)c3cc4c(cc3c2=O)OCO4)cc1 | . | . | ? | -20% | 13µM* | .
CC(C)(C)c1cc(S(=O)(=O)CCc2ccccn2)cc(C(C)(C)C)c1F | -88* | ? | 13µM* | -5% | 15µM* | ?
O=C(COC(=O)Cn1cnc2ccccc2c1=O)Nc1ccc(Cl)cc1 | 14 | -3% | -25% | -2% | -3% | 8%
CCc1ccc(-c2cn3c(n2)sc2cc(C(=O)NC4CCCCC4)ccc23)cc1 | . | . | 3.7µM* | -13% | 6.5µM* | .
NC(Cc1cnc[nH]1)c1csc(Nc2ccc(C(F)(F)F)cn2)n1 (configuration not stated) | 22 | 0% | -21% | -4% | -26% | 0%
COc1cc(NS(=O)(=O)c2ccc(Br)cc2)c(OC)cc1NC(=O)c1ccco1 | -5 | 0% | ? | 11% | ? | -2%
CCOCCCNS(=O)(=O)c1cccc2cc(C)cnc12 | . | . | . | 7% | . | .
CCOC(=O)N1CCc2c(sc3c2c(=O)n(Cc2ccccc2)c(=O)n3Cc2cccc(Cl)c2)C1 | . | . | 10µM* | 0% | 21µM* | .
Cc1c(C(C)NC(=O)c2ccc(C#N)nc2)cnn1-c1ccc(F)cc1F (configuration not stated) | . | . | . | 15% | . | .
O=C(N/N=C/c1cccs1)c1cccc(NC(=O)c2ccc(Cl)cc2)c1 | . | . | . | -3% | . | .
CCOC(=O)N1CCN(C(=O)CNC(=O)c2cc3cc(OC)ccc3n2C)CC1 | . | . | . | 4% | . | .
CCN(CCc1ccncc1)S(=O)(=O)c1cc(N2CCCCS2(=O)=O)ccc1OC | . | . | . | 25% | . | .
CCc1ccc(/C=C(/C#N)C(=O)c2c(C)[nH]c3ccccc23)cc1 | . | . | . | 14µM* | . | .
Cc1cc(C)cc(N(C(C)C(=O)N2CCCCCC2)S(C)(=O)=O)c1 (configuration not stated) | . | . | . | -5% | . | .
